According to PubChem BioAssay AID1694 (National Center for Advancing Translational Sciences (NCATS), 2009):
Inconclusive results are not listed. Values without a mark were called inactive. Calls of active or inactive are those of the source. Calls come from the whole dose curve; as a rule, active = well fitted curve in the direction sought with a large enough effect; inconclusive = small, poorly fitted or top-dose-only effect, or another doubt; inactive = no such curve, though single readings can be large or run the other way.

Test: Confirmation Concentration-Response Assay for Inhibitors of Tau Fibril Formation, Total Fluorescence Counterscreen for Fluorescence Polarization
Settings: Alexa594-tau K18 total fluorescence counterscreen, interference, tau K18 with P301L mutation; series mostly up to 100 µM; fluorescence change, negative = quenching: at the top concentration
Text: NIH Molecular Libraries Probe Production Network [MLPCN] NIH Chemical Genomics Center [NCGC] MLPCN Grant: X01 MH083262-01 Assay Provider: Carlo Ballatore, University of Pennsylvania NCGC Assay Overview: The microtubule-associated protein tau is an abundant protein in the axons of neurons that stabilizes microtubules. With its ability to modulate microtubule dynamics, tau contributes directly or indirectly, to key structural and regulatory cellular functions. Particularly important is the influence tau exerts on axonal transport, which allows signaling molecules, trophic factors and other essential cellular constituents to travel along the axons. Under pathological conditions, tau becomes sequestered into insoluble aggregates called neurofibrillary tangles. This phenomenon is believed to have pathological consequences by promoting axonal transport deficits that ultimately lead to synaptic dysfunction and neuronal loss. To identify inhibitors of tau aggregation, a heparin-induced tau fibril formation assay was used that employed a recombinantly expressed fragment of tau, K18 (Q242-E372), bearing a P301L mutation (Gustke et al. 1994; Hong et al. 1998). […] Total fluorescence (555 nm excitation and 632 nm emission) was measured to identify fluorescent or absorbent compounds at this wavelength. Such compounds may be artifacts that interfere with the Alexa 594 Tau fluorescence polarization assay. Gustke, N., B. Trinczek, et al. (1994). "Domains of tau protein and interactions with microtubules." Biochemistry 33(32): 9511-22. Hong, M., V. Zhukareva, et al. (1998). "Mutation-specific functional impairments in distinct tau isoforms of hereditary FTDP-17." Science 282(5395): 1914-7. Li, W. and V. M. Lee (2006). "Characterization of two VQIXXK motifs for tau fibrillization in vitro." Biochemistry 45(51): 15692-701. von Bergen, M., S. Barghorn, et al. (2001). "Mutations of tau protein in frontotemporal dementia promote aggregation of paired helical filaments by enhancing local beta-structure." J Biol Chem 276(51): 48165-74.
For screening, 2 uL/well human K18 P301L (15 uM unlabeled and 0.24 uM Alexa 594-labeled tau final concentrations) in reagent buffer (100 mM sodium acetate pH 7) was dispensed into black solid 1536-well plates (Grenier) using a solenoid-based dispenser. Following transfer of 23 nL compound or DMSO vehicle by a pin tool, 2 uL/well heparin (20 uM final concentration) in reagent buffer was added and the plate centrifuged 15 s at 1000 RPM. Plates were incubated 6 hr at 37 C and then 1 uL/well ThT (30 uM final concentration) was added. After a 1 hr ambient incubation, the plates were read by an Envision (Perkin Elmer) to monitor Alexa 594 FP (555 nm excitation and 632 nm emission). Keywords: NIH Roadmap, MLPCN, MLI, MLSMR, NCGC, qHTS, tau, tauopathies, Alzheimer's disease, fibril, neurodegeneration, aggregation

Structure (SMILES)	fluorescence change, negative = quenching	Potency
COc1ccc2c(c1)c(CC(=O)Nc1ccc(C(C)=O)cc1)c(C)n2C(=O)c1ccc(Cl)cc1	-12.3%	
COC(=O)C1CCc2sc(N)c(C(=O)OCc3ccccc3)c21 (stereo not given)	-3.27% [at 57.1 µM]	
COC(=O)C1CCc2sc(NC(=O)Cc3ccccc3)c(C(=O)Nc3ccc(Cl)cc3)c21 (stereo not given)	-9.79% [at 57.1 µM]	
Cc1ccc(NC(=O)c2c(NC(=O)Cc3ccccc3)sc3c2CCCC3)cc1	-4.68% [at 57.1 µM]	
CCOC(=O)c1ccc(S(=O)(=O)Nc2nc3cc(S(=O)(=O)NC4=NCCCCC4)ccc3s2)cc1	2.36%	
Nc1nn(-c2ccccc2)c(=O)c2c(N)scc12	-1.43% [at 57.1 µM]	
NCCc1ccc(O)c(O)c1	-17.2%	
CC(C)C(C)NC(=O)CSc1nc2scc(-c3ccco3)c2c(=O)n1-c1ccccc1 (stereo not given)	24.5%	
CC1CCc2c(sc(NC(=O)Cc3ccccc3)c2C(=O)Nc2ccc(Cl)cc2)C1 (stereo not given)	-0.241% [at 57.1 µM]	
Nc1c(-c2ccccc2)cc[nH]c1=O	-6.15%	
Cc1ccc(C(=O)Nc2nc(=O)n(C(=O)CC(C)C)s2)cc1	2.86%	
CN(c1ccccc1)S(=O)(=O)c1nnc(NC(=O)COc2ccccc2)s1	-11.1%	
Nc1scc2c(CO)nn(-c3ccccc3)c(=O)c12	-2.64% [at 57.1 µM]	
COc1ccc2c(c1)c(CC(=O)N1CCOCC1)c(C)n2C(=O)c1ccc(Cl)cc1	-5.26%	
CN(C)c1ccc(-c2cc[nH]c(=O)c2N)cc1	-17.8%	
Cc1ccc(-c2ccc(/C=N/N=C3/NC(=O)C(CC(=O)O)S3)o2)c([N+](=O)[O-])c1 (stereo not given)	4.37%	
O=S(=O)(c1ccc(N=C2NN=C(c3cc(F)ccc3F)CS2)cc1)N1CCOCC1	-19.6%	
Cc1ccc(NCc2cc3cc4c(cc3n(CC(=O)Nc3ccc(C)cc3)c2=O)OCCO4)cc1	-9.33%	
NC[C@@H](O)c1ccc(O)c(O)c1	-7.44%	
COc1cccc(/C=C2/SC(=S)N(CC(=O)Nc3nccs3)C2=O)c1	-19.7% [at 57.1 µM]	

Structure (SMILES)	fluorescence change, negative = quenching	Potency
CCOC(=O)c1ccc(-n2nc(C(=O)OCC)c3csc(N)c3c2=O)cc1	-11.1% [at 57.1 µM]	
NC(=O)c1nn(-c2ccccc2)c(=O)c2c(N)scc12	1.1% [at 57.1 µM]	
CN(C)c1ccc(N2C(=O)CSC2=S)cc1	-26.9%	
Cc1ccc(C(=O)Nc2nc(=O)n(C(=O)C3CC3)s2)cc1	12.3%	
O=C(Cc1ccccc1)Nc1sc2c(c1C(=O)Nc1ccc(Cl)cc1)CCOC2	-16.6% [at 57.1 µM]	
CN(C(=S)Nc1cccnc1)c1ccc(O)cc1	5.46%	
Cc1cccc(NC(=O)c2c(NC(=O)c3ccccc3)sc3c2CCCC3)c1	-10.3% [at 57.1 µM]	
O=C(CSc1nc2scc(-c3ccco3)c2c(=O)n1-c1ccccc1)N1CCOCC1	-2.9% [at 57.1 µM]	
COC(=O)c1nn(-c2ccc(OC)cc2)c(=O)c2c(N)sc(C)c12	-0.76%	
COC(=O)c1c(N)sc2c1C(C(=O)OC)CC2 (stereo not given)	-4.91% [at 57.1 µM]	
COc1cccc(/C=C2/SC(=S)N(CC(=O)Nc3nnc(C)s3)C2=O)c1	-9.01% [at 57.1 µM]	
CCOC(=O)c1nn(-c2ccc(OC)cc2)c(=O)c2c(N)scc12		inactive
CCOC(=O)c1nn(-c2ccc(OC)cc2)c(=O)c2c(NC(=O)Cc3ccccc3)scc12	-11.1% [at 57.1 µM]	
Cc1ccc(NC(=O)N2CCN(c3ccccn3)CC2)cc1	5.36%	
COc1cc(/C=N/N=C2/NC(=O)C(CC(=O)O)S2)ccc1OCc1ccc(Cl)cc1 (stereo not given)	22.5%	
O=C(Nc1sc2c(c1C(=O)Nc1cccc(Cl)c1)CCCC2)c1cccs1	-14.5% [at 57.1 µM]	
CN(C)C(=O)c1ccc(-c2cc[nH]c(=O)c2N)cc1	-10.2%	
N#Cc1cccc(NC(=O)c2ccc3c(c2)N(Cc2cccc(Cl)c2)C(=O)c2ccccc2S3(=O)=O)c1	-2.79%	
COC(=O)c1ccccc1NC(=O)CSc1nc2sc3c(c2c(=O)[nH]1)CCCC3	1.44%	
CCOC(=O)N1CCN(C(=O)CN2C(=O)/C(=C\c3cccc(OC)c3)SC2=S)CC1	-16.9% [at 57.1 µM]	
